Compounds with a hit are over-represented: about 4.1% of the library has one in this group of screens.
DAX1 inh-1: NR0B1 (DAX1) inhibition; P51843; HEK293 Gal4-DAX1 luciferase reporter, luminescence; inhibition, % at 6.75 µM; 0.99% of 340,000 active;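 active = inhibition above the mean over all tested compounds plus 3 SD, cut at about 4.2% in these data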;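 note: inhibition shows as a rise in luminescence from relieved DAX1 repression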
hgDAF12 agonist: activates the H. glycines DAF-12 receptor ligand-binding domain; HEK293 GAL4-hgDAF12 UAS-luciferase reporter, agonist luminescence; normalized to butyrate control; AID 687014; 1.8% of 370,000 active; activation, % at 6.8 µM;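 active = activation above a cutoff set at the mean of all screened compounds plus 3 SD, cut at about 10% in these data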
ssDAF-12 act: activates DAF-12 receptor from parasite S. stercoralis. HEK293 ssDAF-12/GRIP1 lit1-tk-luc reporter, luminescence; % of 3 µM dafachronic acid response. activation, % at 6.8 µM. 1% of 370,000 active. AID 652126;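 active = activation above the mean over all tested compounds plus 3 SD, cut at about 0.9% in these data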
hcDAF-12 act: H. contortus DAF-12 activation, primary screen; HEK293 hcDAF-12 lit1-tk-luc reporter, luminescence; 0% DMSO, 100% Δ7-dafachronic acid; activation, % at 6.8 µM; 1.4% of 370,000 active; AID 652067;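 active = activation above the mean of all tested compounds plus 3 SD, cut at about 5.5% in these data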
DAX1 inh-2: inhibitors of DAX1 repression of SF-1 activated StAR promoter | HEK293T StAR-luciferase reporter, SF-1/DAX-1 repression relief | 1.1% of 370,000 active | inhibition, % at 6.8 µM;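 active = inhibition above the mean over all tested compounds plus 3 SD, cut at about 3.6% in these data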;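 note: higher inhibition means more luminescence from relief of DAX-1 repression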
DAX1 inh confirm: confirmation of human DAX1 (NR0B1) inhibitors; shares compounds with DAX1 inh-2; HEK293T StAR-promoter luciferase reporter, SF-1/DAX-1 repression; inhibition, % at 6.8 µM; 87% of 2,400 active;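 active = inhibition above the average of every tested compound plus 3 SD, cut at about 3.8% in these data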;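 note: active compounds raise luminescence by relieving repression of the StAR reporter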
Target sequence (P51843 whole entry, looked up): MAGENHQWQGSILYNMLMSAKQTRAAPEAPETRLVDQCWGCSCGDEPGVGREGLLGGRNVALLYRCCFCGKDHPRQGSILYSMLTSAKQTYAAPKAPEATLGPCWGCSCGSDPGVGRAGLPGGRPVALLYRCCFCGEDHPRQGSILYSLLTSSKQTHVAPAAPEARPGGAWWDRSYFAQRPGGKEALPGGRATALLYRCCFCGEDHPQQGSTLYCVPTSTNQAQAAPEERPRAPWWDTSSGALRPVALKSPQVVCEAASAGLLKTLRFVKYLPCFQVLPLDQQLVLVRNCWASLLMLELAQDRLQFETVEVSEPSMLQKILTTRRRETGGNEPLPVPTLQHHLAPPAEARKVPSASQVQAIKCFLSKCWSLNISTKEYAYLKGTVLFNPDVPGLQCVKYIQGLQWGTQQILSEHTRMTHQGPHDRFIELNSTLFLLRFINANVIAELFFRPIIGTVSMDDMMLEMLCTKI
SF1 AF2mut Luc: nonselective inhibitor or artifact in SF-1 mutant DAX1 counter-screen; HEK293 StAR-luciferase, SF-1 AF2 mutant, luminescence; AID 652136; shares compounds with DAX1 inh-2; inhibition, % at 6.8 µM; 78% of 2,400 active;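 active = inhibition above the mean of all tested compounds plus 3 SD, cut at about 3% in these data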
Hits are given with their value; . = inactive; / = no result shown; ! = not active in a repeat.

SMILES | DAX1 inh-1 | hgDAF12 agonist | ssDAF-12 act | hcDAF-12 act | DAX1 inh-2 | DAX1 inh confirm | SF1 AF2mut Luc
Cc1cccc(C)c1OCc1cc(C(=O)N2CCC(C3CCCCC3)C2)no1 (stereo not drawn) | . | . | . | . | 4.7 | 5.0 | 4.0
O=C(Nc1ccccn1)c1ccc(C(=O)c2ccccc2)cc1 | . | 13 | . | . | 9.0 | 11 | 4.7
O=C(NCC1(N2CCCCC2)CCCCC1)c1cccc(S(=O)(=O)Nc2ccc(F)cc2)c1 | . | . | . | . | 5.0 | 5.2 | .
O=C(NCc1ccccc1Cl)c1cc2ccccc2oc1=O | . | . | . | . | . | / | /
O=C(CSc1ccccn1)c1ccc(F)cc1 | . | . | . | . | . | / | /
O=C(C[C@H]1C[C@H](C(=O)N2CCOCC2)[C@@]2(CCC3CCCC3)c3[nH]c4cc(-c5ccco5)ccc4c3CCN2C1=O)NCCc1ccccn1 | . | . | . | . | 4.6 | . | .
O=C(NCCCN1CCCC1=O)C(=O)Nc1cccc(F)c1 | . | . | . | . | 5.9 | 7.5 | 5.3
COc1cc(C(=O)OCC(=O)NCCN2C(=O)CSC2=O)ccc1OCc1c(C)noc1C | . | . | . | . | . | / | /
Cc1cccc(Cn2cc(COC(=O)NCC(C)C)nn2)c1 | / | . | . | . | . | / | /
CCN1CCSc2ccc(C(=O)NCc3cccc(F)c3)cc21 | . | . | . | . | . | / | /
COc1cccc(NC(=O)N2CCc3ccccc3C2)c1 | . | . | . | . | 6.1 | 8.4 | 7.1
CC(=O)NC(CC(=O)N1CCN(C(C)=O)CC1)c1ccccc1 (stereo not drawn) | . | . | . | . | 5.3 | . | .
C[C@H]1COc2cc(NCCCN3CCOCC3)ccc2S(=O)(=O)N1 | / | . | . | . | . | / | /
C/C(=N/NC(=O)c1ccco1)c1ccc(NC(=O)c2ccc(Br)o2)cc1 | . | . | . | . | 5.9 | . | .
C=CCN1C(=O)c2n[nH]c(COC)c2C1c1ccc(Br)cc1 (stereo not drawn) | / | . | . | . | . | / | /
O=C(Nc1ccc([N+](=O)[O-])cc1Cl)c1cc(Cl)ccc1O | . | 12 | . | . | 6.7 | . | .
Cc1nc(C(F)(F)F)ccc1C(=O)Nc1ccc(C(F)(F)F)cn1 | . | . | . | . | . | / | /
CC(=O)Nc1ccc(OCC=C(Cl)Cl)cc1 | . | . | . | . | . | / | /
O=C1COc2ccccc2C(c2nnnn2-c2ccc3ccccc3c2)N1C1CC1 (stereo not drawn) | / | . | . | . | . | / | /
COc1ccc(S(=O)(=O)NCc2ccco2)cc1C(=O)N1CCOCC1 | . | . | . | . | . | / | /
CCCn1c2ccccc2c2cnn(CC(=O)NCCCN3C(C)CCCC3C)c(=O)c21 (stereo not drawn) | . | . | . | . | 5.6 | . | .
O=C(c1ccco1)N(Cc1cccnc1)C(c1ccccc1)c1nc2ccccc2[nH]1 (stereo not drawn) | / | . | . | . | 6.0 | 3.8 | 3.1
Cc1cc(S(=O)(=O)Nc2ccc(C(=O)NCC3(N4CCCCC4)CCCCC3)cc2)ccc1F | . | . | . | . | 7.4 | 7.6 | 6.1
COc1ccc(-c2ccnc3c(Br)c(C)nn23)cc1 | . | . | . | . | 4.8 | . | .
O=C(C(=O)N1CCC(CNS(=O)(=O)c2ccccc2OC(F)(F)F)CC1)c1cccs1 | / | . | . | . | . | / | /
SMILES | DAX1 inh-1 | hgDAF12 agonist | ssDAF-12 act | hcDAF-12 act | DAX1 inh-2 | DAX1 inh confirm | SF1 AF2mut Luc
CC[C@H](C)C(=O)O[C@H]1C[C@@H](C)C=C2C=C[C@H](C)[C@H](CC[C@@H]3C[C@@H](O)CC(=O)O3)[C@H]21 | . | . | . | . | 5.2! | . | .
COc1ccc(C2C(C(=O)Nc3ccc(C)c(C)c3)CCC(=O)N2c2ccc(OC)cc2)cc1 (stereo not drawn) | / | . | . | . | . | / | /
Cc1cc(C)cc(NC(=O)c2ccc(CSc3nnc(C)s3)cc2)c1 | . | . | . | . | . | / | /
Cc1ccc(/C=C/C(=O)NCc2ccc(S(N)(=O)=O)cc2)o1 | . | . | . | . | . | / | /
CCN(CC)CCCn1c2c(c(SCC(=O)N3CCCc4ccccc43)nc1=O)CCC2 | . | . | . | . | 8.0 | . | .
COC(=O)c1ccc2nc(-c3ccccc3)c(Cc3ccccc3OC)n2c1 | / | . | . | . | 4.8 | . | .
COc1ccc(COC(=O)c2cc([N+](=O)[O-])ccc2N2CCOCC2)cc1F | . | . | . | . | 4.5 | 13 | .
Cc1c(C(=O)N2CCCCC2)oc2ccc(Br)cc12 | . | 11.2 | . | . | 5.5 | 5.8 | 4.0
NNC(=O)c1csc(COc2cc(Cl)cc(Cl)c2)n1 | / | . | . | . | . | / | /
Cc1ccc(Cc2c(-c3ccc(Cl)cc3)nc3cc(C)ccn23)cc1 | . | . | . | . | 7.2 | . | .
CCn1nc(C(=O)OCC(=O)NCC(C)C)c2ccccc2c1=O | . | . | . | . | . | / | /
CC(=O)N1CCN(C(=O)c2oc3ccccc3c2C)CC1 | . | . | . | . | 5.3 | . | 3.7
Cc1ccn2c(Cc3ccccc3)c(-c3ccccc3)nc2c1 | . | 11 | . | . | 5.5 | . | .
COC(=O)[C@]12C[C@H](CC(=O)NCC34CC5CC(CC(C5)C3)C4)C(=O)N(Cc3ccco3)C1=C[C@H](C1CCCC1)O[C@@H]2C | / | . | . | . | . | / | /
CCOC(=O)c1c(C)[nH]c(C(=O)CSc2nccc(C)n2)c1C | . | . | . | . | . | / | /
CN1CCN(c2ccc(NC(=O)c3ccco3)cc2Cl)CC1 | . | . | . | 5.9 | 15 | 12 | 5.2
COc1ccccc1C(=O)NNC(=O)c1ccc2ccccc2c1O | . | . | . | . | . | / | /
COc1ccccc1Cc1c(-c2ccc(C)cc2)nc2ccc(Br)cn12 | / | 23 | . | 6.3 | 7.4 | 8.2 | 5.6
Cc1ccc(CNC(=O)Cc2noc3ccccc23)cc1 | . | 11 | . | . | 9.5 | 8.2 | 4.8
O=C(Nc1ccccc1F)Nc1ccccc1F | . | . | . | . | . | / | /
COc1ccc(C(=O)C[n+]2ccc3c(c2)nc(Cc2ccccc2)n3C)cc1 | / | . | . | . | . | / | /
Cc1ccc(C(=O)Nc2ccc3nc(C)sc3c2)s1 | . | . | . | . | . | / | /
Cc1cccc(N(C)S(=O)(=O)c2ccc(-c3cnc(C4CC4)o3)cc2)c1 | . | . | . | . | 7.6 | 15.1 | .
CCCNC(=O)C[C@H]1CC[C@H]2[C@@H](COc3ccc(NC(=O)c4cncs4)cc3C(=O)N2C)O1 | / | . | . | . | . | / | /

Screening results (PubChem)
